Data as given in article PMC4336329 (PLoS ONE, 2015).
Hit rate of the full screen: of about 310,000 compounds, about 14,000 (4.5%) showed an effect of 50% or more. The effect is printed as a negative number. What follows is part of a selection rich in strong results, with near analogues and random picks from the rest.

target: human ether-à-go-go-related gene (hERG) potassium channel (human, UniProt Q12809); test: primary screen, population patch clamp on CHO cells stably expressing hERG; higher = less effect of the substance
Sequence (Q12809 whole entry, looked up): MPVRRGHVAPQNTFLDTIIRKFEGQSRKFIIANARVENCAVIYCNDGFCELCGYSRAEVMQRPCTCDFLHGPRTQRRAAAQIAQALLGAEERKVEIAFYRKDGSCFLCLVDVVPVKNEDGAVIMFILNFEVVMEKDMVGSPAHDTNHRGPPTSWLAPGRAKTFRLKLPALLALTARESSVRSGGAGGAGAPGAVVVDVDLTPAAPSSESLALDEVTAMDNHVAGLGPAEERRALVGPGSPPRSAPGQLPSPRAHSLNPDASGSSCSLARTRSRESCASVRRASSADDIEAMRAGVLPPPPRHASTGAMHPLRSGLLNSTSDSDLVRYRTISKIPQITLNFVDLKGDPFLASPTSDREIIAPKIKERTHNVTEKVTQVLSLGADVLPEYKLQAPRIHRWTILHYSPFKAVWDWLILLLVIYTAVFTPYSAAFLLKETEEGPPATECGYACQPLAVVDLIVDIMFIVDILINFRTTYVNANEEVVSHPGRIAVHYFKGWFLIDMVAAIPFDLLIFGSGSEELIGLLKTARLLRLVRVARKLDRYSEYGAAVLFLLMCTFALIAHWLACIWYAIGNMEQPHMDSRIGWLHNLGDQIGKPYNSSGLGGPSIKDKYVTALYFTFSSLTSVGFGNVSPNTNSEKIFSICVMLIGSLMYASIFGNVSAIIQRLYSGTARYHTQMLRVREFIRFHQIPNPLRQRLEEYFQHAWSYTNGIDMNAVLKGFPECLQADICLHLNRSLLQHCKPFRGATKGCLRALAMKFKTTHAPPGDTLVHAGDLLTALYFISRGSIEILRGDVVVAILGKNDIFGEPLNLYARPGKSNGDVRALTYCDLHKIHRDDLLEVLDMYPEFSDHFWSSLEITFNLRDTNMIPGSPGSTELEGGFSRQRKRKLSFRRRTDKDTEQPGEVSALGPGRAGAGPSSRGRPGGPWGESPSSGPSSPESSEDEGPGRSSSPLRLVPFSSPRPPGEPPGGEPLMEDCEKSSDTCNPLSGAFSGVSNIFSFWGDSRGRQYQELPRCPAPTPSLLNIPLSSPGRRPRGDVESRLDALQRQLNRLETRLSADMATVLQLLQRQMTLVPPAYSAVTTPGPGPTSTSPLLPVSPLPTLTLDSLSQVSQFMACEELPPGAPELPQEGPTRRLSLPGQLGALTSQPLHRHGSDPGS
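Also: peak tail current of the secondary pulse compared with the same well before compound.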

SMILES	hERG current change (%, negative = inhibition) at 10uM
CCc1ccc(S(=O)(=O)N2CCCC(N3CCN(c4ccc(OC)cc4)CC3)C2)cc1 (stereo not drawn)	-65.4%
CCOC(=O)c1c(NC(=S)Nc2ccccc2)sc2c1CCN(CCc1ccccc1)C2	-64.1%
Cc1ccc2cc(/C=C/C(=O)c3ccco3)c(Cl)nc2c1	15.2%
O=[N+]([O-])c1ccccc1NCc1ccccc1Cl	-4.13%
COc1cc(OC)c(CN2CCCN(C)CC2)cc1Br	18.1%
COc1ccccc1C(c1nnnn1C(C)C)N1CCN(C(=O)c2ccco2)CC1 (stereo not drawn)	1.24%
O=C(NCc1ccco1)C1CCC(N2C(=O)c3ccccc3C2=O)CC1 (stereo not drawn)	1.59%
O=[N+]([O-])c1ccc(N2CCN(S(=O)(=O)c3ccccc3)CC2)cc1	-46.9%
CCOc1ccc(Br)cc1CNCCN1CCOCC1	1.31%
COc1cc2c(cc1OC)CN(C(=O)/C=C/c1cccc([N+](=O)[O-])c1)CC2	-31.2%
CCOC(=O)C1(CCc2ccccc2)CCN(C(=O)CCn2cncn2)CC1	-63.2%
CN(C)C(=O)c1ccc2c3c(cccc13)CC2	24.6%
COc1ccc(NC2(c3ccccc3)OC(=O)c3ccccc32)cc1 (stereo not drawn)	1.2%
CCCn1nnnc1SCC(=O)Nc1cccc(NC(=O)c2ccco2)c1	-34.8%
CCOC(=O)c1cccc(P(=O)(C(C)(C)C)C(C)(C)C)c1	17.1%
O=C(NCC(c1ccco1)N1CCc2ccccc2C1)c1ccc(F)cc1 (stereo not drawn)	-10.7%
Cc1sc2nc(-c3cccnc3)[nH]c(=O)c2c1-c1ccccc1	-4.06%
O=C(N/N=C/c1cccc(Oc2ccc([N+](=O)[O-])cc2[N+](=O)[O-])c1)c1cncc(Br)c1	-32.1%
CC(/C=N/n1c(-c2cc(C)[nH]n2)n[nH]c1=S)=C\c1ccccc1	14.7%
Cc1noc(NS(=O)(=O)c2ccc(NC(=O)c3ccc(N(C)C)cc3)cc2)c1C	12.2%
COc1ccc(Cl)cc1C(=O)Nc1ccc(CN2CCCCC2)cc1	-52%
COC(=O)c1ccc(NC(=O)CN2CCN(CC#N)CC2)cc1.O=C(O)C(=O)O	3.24%

SMILES	hERG current change (%, negative = inhibition) at 10uM
Cc1nc2cc(NC(=O)Nc3ccc(N4CCOCC4)cc3)ccc2n1C	6.34%
CC1CCCN(c2c3c(nc4ccccc24)CCCC3)C1 (stereo not drawn)	-65.2%
O=C(NCCN1CCOCC1)/C(=C/c1ccccc1)NC(=O)c1ccccc1	-16.4%
Cc1nc(NC(=O)c2ccccc2)sc1-c1csc(NCCc2ccccc2)n1	12%
O=C(c1ccccc1)c1c2c(cc3sc4ccccc4[n+]13)-c1cccc3cccc-2c13.[Br-]	-76.8%
CNC(=S)N/N=C(\C)c1ccc2c(c1)OCCO2	9.21%
COc1cc(N)c(Cl)cc1C(=O)OCC(=O)c1ccc2c(c1)NC(=O)CO2	1.68%
CS(=O)(=O)Nc1ccc(C(=O)Nc2ccc(S(=O)(=O)N3CCCC3)cc2)cc1	-13.7%
Oc1ccc(Br)cc1CN1CCCCCCC1	-47.6%
CCOc1cc(-c2sc(Nc3ccc(CC)cc3)n[n+]2-c2ccccc2)ccc1OC.[Cl-]	-78.7%
CCC(C)N=Cc1c(Nc2ccccc2)nc2c(C)cccn2c1=O (stereo not drawn)	17.6%
CC(NC(=O)c1cccc(S(=O)(=O)N2CCc3ccccc32)c1)c1ccco1 (stereo not drawn)	-48%
C[C@@]12CCC=C[C@H]1[C@H](c1ccoc1)N(Cc1ccccc1)C2=O	-8.15%
Cc1nc2scc(C)n2c(=O)c1S(=O)(=O)Nc1ccc(F)cc1	-22.8%
CCOC(=O)c1csc(NC(=O)CN2CCN(C)CC2)n1	19%
CC1CN(C(=O)/C=C/c2ccc3c(c2)OCO3)CC(C)O1 (stereo not drawn)	-21%
C=CCn1c(SCC(=O)NCc2ccc3c(c2)OCO3)nnc1-c1cccnc1	-0.64%
COc1ccccc1C1CCN(Cc2ccc3ccccc3c2)CC1	-75%
CCCNC(=O)c1ccc(S(=O)(=O)c2ccc(OC)cc2)c([N+](=O)[O-])c1	-31.2%
COC(=O)C1=C(c2ccc(F)cc2F)C[C@@H]2CC[C@H]1N2C(=O)NCc1ccc(F)cc1	-46.4%
CC(C)CC(=O)Nc1ccc2c(c1)nc(CCN1CCCCC1)n2C	-9.9%
COC(=O)c1cc2n(n1)CCN(Cc1ccc(C)cc1)C2=O	1.46%

SMILES	hERG current change (%, negative = inhibition) at 10uM
COc1ccc(NC(=O)C2CCN(C(=O)c3ccco3)CC2)c(OC)c1	22.3%
CC(=O)NCCc1nc2cc(NS(=O)(=O)c3ccc(Cl)cc3)ccc2n1C	10.4%
CCCCN=C(NNc1ccc(Br)cc1)C(=O)OCC	3.69%
Cc1ccc2c(c1)C1CN(C)CCC1N2C(=O)c1cccs1 (stereo not drawn)	-22%
CCOC(=O)N1CCC(=NNc2ccnc3cc(Cl)ccc23)CC1	-32.5%
O=[N+]([O-])c1ccc(S(=O)(=O)Nc2ccc3c(c2)OCCO3)cc1	3.95%
COc1ccc2c(c1)c(=O)oc1cc(O)ccc12	3.99%
CSc1cccc(NC(=S)N(CCCN2CCCC2)Cc2cccn2Cc2ccc(Cl)cc2)c1	-28.1%
CCCC1(c2ccccc2)NC(=O)N(CC(=O)c2[nH]c(C)c(C(=O)OCC)c2C)C1=O (stereo not drawn)	12.5%
COCCCn1c(C(=O)Nc2ccc3c(c2)OCO3)cc2c(=O)n3ccccc3nc21	8.51%
COC(=O)c1ccccc1NC(=O)CCC(=O)N1CCSc2ccccc21	-12.1%
C=CCNC(=O)c1ccccc1NC(=O)C1CCN(S(=O)(=O)c2ccc(SC)cc2)CC1	-70%
COc1ccc(CNC(=O)CC(C)S(=O)(=O)c2ccc3c(c2)NC(=O)CO3)cc1 (stereo not drawn)	10.1%
CCc1ccc(NC(=O)Nc2ccc3c(c2)N(C)C(=O)CS3)cc1	7.64%
O=C(NCCN1C(=O)S/C(=C\c2ccc(F)cc2)C1=O)c1cccc(S(=O)(=O)N2CCOCC2)c1	-3.04%
CC(C)(C)[C@H]1CCC(=O)N([C@H](CSc2ccc(Br)cc2)Cc2ccccc2)CC1	4.84%
O=C(Nc1ccccc1-c1nc2ccccc2s1)C1=COCCO1	0.377%
CCOC(=O)c1c(C)[nH]c(C(=O)COC(=O)CNS(=O)(=O)c2ccc(C)cc2)c1C	11.8%
CN(Cc1ccc(Br)cc1)C(=O)CCN1C(=O)c2cccc([N+](=O)[O-])c2C1=O	21.8%
CCCCc1cc(C(=O)Cc2ccccn2)c(O)cc1O	16.9%
O=[N+]([O-])c1cccc(S(=O)(=O)N2CCC(c3nc(-c4ccncc4)no3)CC2)c1	1.54%
COc1ccc(NC(=O)N2C3CCCC2CC(NC(=O)c2ccccc2)C3)cc1 (stereo not drawn)	-15.9%

SMILES	hERG current change (%, negative = inhibition) at 10uM
CCc1ccc(NC2=CC(=O)CC(c3ccco3)C2)cc1 (stereo not drawn)	5.49%
Cc1c(C(=O)N2CCN(c3ccccn3)CC2)sc2ncnc(N3CCOCC3)c12	-59%
COc1ccc(-c2nn(CCC#N)cc2C(=O)Nc2cccc([N+](=O)[O-])c2)cc1OC	-57.9%
Cc1c(Cl)cccc1NC(=S)N(CCCN1CCOCC1)Cc1ccco1	-43.9%
CCCN1C2CCCC1CC(NC(=O)c1ccc(Br)cc1)C2 (stereo not drawn)	-66.3%
CCCCCn1c(=O)[nH]c2cc(C(=O)Nc3ccc(OC)cc3)ccc2c1=O	14.9%
CCOc1ccc(-c2cc(C)[n+](CCc3ccc(OC)c(OC)c3)c(-c3ccc(OCC)cc3)c2)cc1.[O-][Cl+3]([O-])([O-])[O-]	-83.1%
CSCC(C)N1CCC(CO)(CCCc2ccccc2)CC1 (stereo not drawn)	-55.7%
CCCn1c(N)c(C(=O)CSc2nnnn2-c2ccc(O)cc2)c(=O)n(C)c1=O	5.2%
CC(C)N(CCn1c(SCC(=O)Nc2cccnc2Cl)nc2ccccc2c1=O)C(C)C	-69.7%
Cn1c(=O)n(C)c2cc(NS(=O)(=O)c3ccccc3)ccc21	4.09%
CSCC(C)N1CCC(n2nccc2NC(=O)CCCc2ccccc2)CC1 (stereo not drawn)	-47.5%
COc1ccc(O)c(CN2CCN(CCc3ccccc3)C(CCO)C2)c1 (stereo not drawn)	-54.6%
COc1ccc(CNC(=O)C2CC(=O)N(C3CCCC3)C2)cc1 (stereo not drawn)	-8.14%
COc1ccccc1CNC(=O)c1cc2c(s1)CS(=O)(=O)C2	10.3%
COc1ccc(NC(=O)c2cc([N+](=O)[O-])ccc2N2CCCC2)cc1	-1.73%
CCN(CC)CCNc1ccc(Cl)cc1[N+](=O)[O-].Cl	-61.6%
CCn1c(COc2ccc(=O)n(-c3ccccc3)n2)nnc1SC	2.39%
COc1ccc(/C(O)=C/C(=O)C(=O)Nc2c(C)n(C)n(-c3ccccc3)c2=O)cc1	8.01%
COc1ccc(C(=O)Nc2cccc(S(C)(=O)=O)c2)cc1OC	6.89%
COC(=O)CCC(=O)OC1(C)C(=O)C2=CN(Cc3ccc(OC)cc3)C(c3ccc(OC)cc3)=CC2=C(Br)C1=O (stereo not drawn)	-58.7%
